# Source: PubChem BioAssay (NCI)
# About 83,000 compounds went through this panel and 20% of them were active in at least one assay; those are over-represented in the sample as a whole.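 Each cell line was grown in a 96-well plate and treated with one concentration of compound for 48 hours. Values below 10 were considered active.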 Values without a mark were called inactive. The source made the active and inactive calls.
# Experiments:
# Assay in all cases: NCI-60 one-dose screen, 48 h (100 = growth as untreated, 0 = no growth, -100 = all killed)
# Conditions in all cases: 10 µM unless noted
# DU-145 prostate = tested on: DU-145 prostate
# K-562 leukemia = tested on: K-562 leukemia
# MALME-3M melanoma = tested on: MALME-3M melanoma
# MDA-MB-231 breast = tested on: MDA-MB-231 breast
# RXF 393 renal = tested on: RXF 393 renal
# SF-268 CNS = tested on: SF-268 CNS
# SF-295 CNS = tested on: SF-295 CNS
# SF-539 CNS = tested on: SF-539 CNS
# UACC-257 melanoma = tested on: UACC-257 melanoma
# M14 melanoma = tested on: M14 melanoma
# HCT-15 colon = tested on: HCT-15 colon
# HT29 colon = tested on: HT29 colon
# SNB-75 CNS = tested on: SNB-75 CNS
# SNB-19 CNS = tested on: SNB-19 CNS
# PC-3 prostate = tested on: PC-3 prostate
# SK-MEL-5 melanoma = tested on: SK-MEL-5 melanoma
# UACC-62 melanoma = tested on: UACC-62 melanoma
# LOX IMVI melanoma = tested on: LOX IMVI melanoma
# SK-MEL-28 melanoma = tested on: SK-MEL-28 melanoma
# U251 CNS = tested on: U251 CNS
Compound,growth (DU-145 prostate),growth (K-562 leukemia),growth (MALME-3M melanoma),growth (MDA-MB-231 breast),growth (RXF 393 renal),growth (SF-268 CNS),growth (SF-295 CNS),growth (SF-539 CNS),growth (UACC-257 melanoma),growth (M14 melanoma),growth (HCT-15 colon),growth (HT29 colon),growth (SNB-75 CNS),growth (SNB-19 CNS),growth (PC-3 prostate),growth (SK-MEL-5 melanoma),growth (UACC-62 melanoma),growth (LOX IMVI melanoma),growth (SK-MEL-28 melanoma),growth (U251 CNS)
O=C(Nc1cc(-c2cccnc2)nc(NCCCN2CCOCC2)n1)c1cc(Br)cc(C(F)(F)F)c1,82.6%,8.84% (active),-7.83% (active),32.7%,52.8%,60.9%,-22.8% (active),66.5%,-27.1% (active),-72.1% (active),6.87% (active),8.99% (active),72.1%,69.6%,57.7%,3.78% (active),-6.13% (active),-16.8% (active),-49.8% (active),
CCn1cc(-c2[nH]c(=S)ncc2-c2ccc(Cl)cc2)c(-c2ccc(Br)cc2)n1,100%,120%,108%,89.1%,109%,75.1%,68.4%,87.5%,84.8%,66.7%,85.5%,92.1%,99.1%,75.6%,64.3%,86.4%,76.7%,86.8%,73.7%,
CC[C@]12C=CCN3CC[C@@]4(c5ccc(OC)cc5N(C)[C@H]4[C@@](O)(C(=O)OC)[C@@H]1OC(=O)CCC(=O)N[C@H](Cc1c[nH]c4ccccc14)C(=O)OC)[C@@H]32,-49.9% [100 µM] (active),5.85% [100 µM] (active),-68.8% [100 µM] (active),-71% [100 µM] (active),-60.6% [100 µM] (active),-43% [100 µM] (active),-38.4% [100 µM] (active),-57.1% [100 µM] (active),-29.2% [100 µM] (active),-32.8% [100 µM] (active),-24.1% [100 µM] (active),5.23% [100 µM] (active),-68.8% [100 µM] (active),-51.2% [100 µM] (active),-15.8% [100 µM] (active),-53% [100 µM] (active),-61.1% [100 µM] (active),-54.4% [100 µM] (active),-49.6% [100 µM] (active),
COc1c(C(C)=O)c(OCCCCOc2c(C(C)=O)c(OC)c3ccoc3c2OC)c(OC)c2occc12,116%,54.3%,48.8%,82.7%,80.7%,84.3%,19.7%,105%,73.3%,99.3%,78.8%,65.9%,107%,80%,55.2%,51.3%,55.8%,,96.3%,
COc1cc(/C=C/C(=O)/C=C/c2ccc(-n3ccnc3C)cc2)ccc1O,54%,13.2%,101%,97.1%,47.8%,49.9%,84.3%,-0.75% (active),89.3%,111%,82.4%,-42.9% (active),76.4%,79.3%,74.2%,85.2%,95.1%,,84.1%,-1.61% (active)
CCN1CCN(CC(=O)Nc2nc3ccc(NCc4ccc(Cl)cc4)cc3s2)CC1,89.6%,2.71% (active),0.984% (active),51.9%,51.2%,71%,81.6%,64.3%,7.11% (active),-76.6% (active),0.991% (active),19.6%,103%,79.6%,52.7%,-37.9% (active),-12% (active),16.9%,24.7%,
C#CCOc1ccc(C2=NN(CC3CC3)C3N=C(Cl)c4ncn(CC5CC5)c4N23)cc1OCC#C (stereo unspecified),69%,48.6%,83.5%,87.5%,51.2%,96.8%,88%,90%,98.8%,74.3%,69.5%,84.3%,84.6%,98.7%,63.7%,60.9%,59.7%,68.4%,93.6%,
COc1ccc(C(=O)CSc2nnc(-c3cc(-c4ccccc4)nc4ccccc34)o2)cc1,110%,103%,96.7%,98.7%,122%,100%,102%,106%,105%,105%,103%,113%,102%,94.3%,105%,105%,98%,,109%,103%
